Measured values reported in the supplement of paper PMC11417369.
± gives the standard deviation of the averaged measurements. Over roughly 25,000 sequences, “ln(normalized median fluorescence intensity)” has its median near 10; the highest 2% begin near 12. The sample holds the highest values, similar sequences and a random draw of the others, so the mix is not that of the screen.

The sequences below were run on PfAP2-G AP2 domain (GST-tagged) (assay: gcPBM binding intensity (ln(normalized median fluorescence intensity)); higher = stronger DNA binding).
Outline: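 Each value is the highest Masliner-normalised natural-log median intensity across replicate spots of either orientation of a probe. The probes were primer-extended double-stranded 36-bp intergenic genomic sequences on an Agilent 4 × 180k array, alongside negative controls, exposed for 1 h to GST-tagged P. falciparum DNA-binding domains expressed in E. coli. Bound protein was picked up with Alexa488 anti-GST antibody and scanned at 488 nm.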

Sequence	gcPBM binding intensity (ln)
ACATATAAATTGTGTACACATATATATATATTTTTT [CACACA_site5946]	11.8 ± 1
TTTTTTTTTTTCTTTTGTACGTATAAAATTATATAA [XGTACX_site2453]	11.5 ± 0.66
AAAAAATAATTGAAGTGTACGTACAATGATTTTACT [XGTACX_site7663]	11.8 ± 1.1
TATAACATTATTTTGTGTACACATTCGGTTATATTA [XGTACX_site6310]	12 ± 1.1
ATGAATATATATATTTGTACATATGTATATATATAT [XGTACX_site7527]	10.9 ± 0.54
TATATAAAGCATTGTAGTACTACCAATATTTTTTTT [XGTACX_site3523]	11.6 ± 1
TAAAAAAAAAGAAGCTGTACTAAAAAATTTATATTA [XGTACX_site7408]	11.1 ± 0.81
TTTATTTTTAAAGGCACACACATTTTTATTTTTAAA [CACACA_site2021]	10.1 ± 0.19
TTATTTTTAACGTACGCACACATATAAATATATTTA [CACACA_site1976]	11.5 ± 0.97
AAAAAATATTTTTACAGTACATATATATAAAATGTT [XGTACX_site3215]	10.9 ± 0.58
ATAATAATATTGTGTACACAATAATTTGTCAAATCA [CACACA_site6019]	11.7 ± 0.86
ATCATGAAATATATTTGTACACATAATAATATAATA [XGTACX_site8798]	11.4 ± 0.89
ATATAATAATATTATACATGCAAAATATGTTCTTCA [TGCATGCA_site115]	9.795 ± 0.049
CTTTTTTTCTTTCCAAGTACTAAATTCATACAAATT [XGTACX_site2605]	10.8 ± 0.51
CCCTTTTCTAAATATTGTACGTATAAATTATATTAC [XGTACX_site7676]	11.7 ± 0.88
TTTTTTTTTTTATGTGCACACAAAAGATGCTTATAT [CACACA_site2347]	10.6 ± 0.53
TATATATATATATGGGGTACAAATGGTCAGTATTAT [XGTACX_site1223]	11.7 ± 0.97
AGAAATTAATCGAGGTGTACGTACATCCAAATATAT [XGTACX_site7650]	11.8 ± 1.2
ATAAATACACACAAGTGTACATACTTCTATAAATAT [XGTACX_site1845]	11.3 ± 0.96
TGGAATAATCCGCGTACACACATATATATATTAAGA [CACACA_site4253]	11.6 ± 0.87
AATACATATGGGTGTACACATTATATATATATATAT [CACACA_site4601]	11.6 ± 0.89
TTTTTATAAGCATAAAGTACAAATATTTTTTAGTTG [XGTACX_site4140]	11 ± 0.59

Sequence	gcPBM binding intensity (ln)
AATTTTTCATCAAGTTGTACAATTATTTGTTTGTTT [XGTACX_site3113]	11.3 ± 0.73
GATTATATATGAAAATGTACAAATATATATATATAT [XGTACX_site5963]	10.8 ± 0.28
TTCTTTTTAAATATACTAATTATGTATAAAACAGAA [GTGCAC_negctrl_site131]	9.94 ± 0.23
TTTTTTTTTGGGTGTACACATGAATATATATTTTTT [CACACA_site5254]	11.7 ± 0.95
TGTTTCTAAAAAAAAGGTACACATATATATAATATA [XGTACX_site3217]	11.4 ± 0.93
TTTTACTCTTAAAATAATAAAAAATATTCACATTTA [CACACA_negctrl_site1508]	9.63 ± 0.085
TAAATTATTTATAAAGCACACAAGAAAAAATAAAAT [CACACA_site2132]	10.2 ± 0.092
ACTTCATTTTATAAGTGTACATAATTTGTTTATATA [XGTACX_site5453]	11.5 ± 0.85
AATATATATTTGTGTACACATTATATATATATATAT [CACACA_site6103]	11.9 ± 1.1
TTTTTTTTTTTTTTTACACACATTTGAATAACTTTA [CACACA_site6810]	9.75 ± 0.34
TTATAAATATAATATTGTACAAAATTTTAACATGTC [XGTACX_site5259]	10.9 ± 0.59
TACTGAAATAATTATTTAAACGTTTTTATATGTATT [CACACA_negctrl_site487]	9.83 ± 0.042
ATAATATATATATATATATTATCAAATATATATATA [GTGCAC_negctrl_site346]	9.55 ± 0.23
ATATATTATCAACTTACACACAGAAAAATATAATAA [CACACA_site293]	9.975 ± 0.092
AATATTTTGATGTGTACACATTAATACAGTTTTACA [CACACA_site5711]	11.7 ± 0.91
ATATATATATATATGTGTACACAAAAAATATTATAT [XGTACX_site5741]	11.6 ± 0.83
TCAAATGTGTAATCTTGTACACATTAAAAGAAAAAA [XGTACX_site8822]	11.2 ± 0.83
ACGGGCGACACATAAGTGCGCAAAAAAAAAAAAATA [GTGCAC_site9688]	10.4 ± 0.46
GGGGGTAGGGGAAGAAGTACAATGATCACTACAGTA [XGTACX_site1169]	11.9 ± 1.3
TATTAAGTATTTTACGTACACACTTATAAATGTACA [CACACA_site3885]	11.7 ± 0.82
TTTCACACTATTTCATGTACACATAAAATTATATAT [XGTACX_site8692]	11.4 ± 0.94
CCTAAAAAAAAGAAATGATATACATATGTATATATA [GTGCAC_negctrl_site100]	9.685 ± 0.064

Sequence	gcPBM binding intensity (ln)
GTAAGATTTCTTGTTGCATGCGGTAAAAAGTAAAAT [TGCATGCA_site469]	10.6 ± 0.41
TAAAGGTAGATATATTGTACATACACACCTATATAA [XGTACX_site6865]	10.9 ± 0.45
AACATTATTTTGTGTACACATTCGGTTATATTATAT [CACACA_site5628]	11.8 ± 1
TATTTTATATAAAGGTGTACTTATACAAAAATATAT [XGTACX_site7435]	11.5 ± 0.88
TTAAGTATTTTACGTACACACTTATAAATGTACAGG [CACACA_site6012]	11.7 ± 0.93
TTATATATTTTATTATTTATAATCTTTTTTTTATTT [CACACA_negctrl_site112]	9.585 ± 0.049
GGATGATTAAGGGGGACACACGTTTATATATTTATA [CACACA_site4342]	11.7 ± 0.9
TGAAATTTTTATACATGTACAAAATTAAATATAACA [XGTACX_site7324]	10.8 ± 0.49
AACAATGTTGTACATACACACACACTAATAAAAAAT [CACACA_site8758]	11.4 ± 0.95
TAAAAATGTGGACACACACACATATTTATATTTAAT [CACACA_site6827]	11.4 ± 0.72
AAAAATATATTATATGTACACACAAAATTAAGGGAT [CACACA_site8384]	11.5 ± 0.83
ATAAAAGATATTTTTACACACTTTTGATGAGATCGT [CACACA_site3053]	10.08 ± 0.057
GGAAGATGAAAAATAAAGCATGTGCTGTACAAACGA [CACACA_negctrl_site1625]	10.8 ± 0.37
GGTGCACCCATATACACACACAAATACAATGATAAA [CACACA_site1132]	10.6 ± 0.76
AAAAGAATTTGAAGTCGTACAATATCTATTATATGA [XGTACX_site8275]	11.2 ± 0.78
TATATAAAAATATGTTGTACGCATTTATAAATATAT [XGTACX_site3758]	11.6 ± 0.98
TAGTATAAAATTATGTGTACACAAATATAACTTTTC [XGTACX_site5971]	11.6 ± 0.78
TATATATATATATATAGTACGCACACATAGTTGCAA [XGTACX_site5875]	11.1 ± 0.67
TTTTTTTTGTGTATTTGTACATAATATATATATATA [XGTACX_site7092]	10.9 ± 0.49
AAAAGAACAATGAAGTGTACTAATAATTATTTATGT [XGTACX_site6649]	11.3 ± 0.79
TTTTATAAATATTTTTGTACACATTTAAATATTATT [XGTACX_site4973]	11.3 ± 0.59
GAATAATATGGACATACACACATATACATACATATA [CACACA_site2114]	10.9 ± 0.51

Sequence	gcPBM binding intensity (ln)
ACATATAATATAAAGTGTACAAGAAAATAAAAATAA [XGTACX_site1273]	11.3 ± 0.77
TATATATATATTATATGTACACATTTGTGAATTATT [XGTACX_site5848]	11.5 ± 0.85
ATACGCACACATATATGTACATATTGTATATATATA [XGTACX_site3962]	11.2 ± 0.71
TAAATTATAACGTGCACACATATTTAAAATGAAATG [CACACA_site2820]	10.6 ± 0.45
GTGTTTTTATTATTTTGTACACATATATTTAATATT [XGTACX_site2109]	11.5 ± 0.87
ATTTTTTTTTCTTGTACACACTATTTTATAATTTTA [CACACA_site6102]	11.6 ± 0.93
TCTTTAATGATGTGTACACAAGAAAACATTGTTAAG [CACACA_site5299]	11.7 ± 0.89
ATGAATTAACCTAATCGTACAATAAATATTATTATA [XGTACX_site596]	11 ± 0.81
CTACACACTTATAAATGTACAGGATTTAAGTATATG [XGTACX_site8245]	10.9 ± 0.49
AAATTAATAAATATTTTTATAAATTATAATATTAAT [GTGCAC_negctrl_site533]	9.37 ± 0.16
TATATTTGTGCGTGTACACATTTGAAAAAATATATA [CACACA_site5079]	11.6 ± 0.88
ATTTTTCTAAAATACTGTACAAAGGTGCATAAAAAG [XGTACX_site4425]	11 ± 0.64
ATATTAGAAATATGAATAGAAAGAATATATAAGTAT [CACACA_negctrl_site682]	9.76 ± 0.37
AAATAAAATTTTATGTGTACGCAAAAAGTTGTAAGC [XGTACX_site8911]	11.9 ± 1.3
TGTATTATATATACACAAATATTTATGTGTGTGTTT [XGTACX_negctrl_site475]	10.1 ± 0.11
AACAATGTTTTCTTGTGTACACATCATTAAAGAAAA [XGTACX_site4726]	11.6 ± 0.88
TTAAAAATGTGTGTGCGTACATAATATTTCGAAAAA [XGTACX_site8197]	11.6 ± 1
AATTTTCAATAGTATACACACAATTCTATAAATATA [CACACA_site6650]	9.84 ± 0.042
GCACCAAAAAAAAGACGTACAGTTATATTAAAATAG [XGTACX_site8926]	11.7 ± 1
TATATTTTTTTTGTGCGTACATACCATTTTAATAAT [XGTACX_site2751]	11.7 ± 0.8
TACACACATTACAGATGTACATAAAATTAAAAAAAT [XGTACX_site1804]	11.3 ± 0.71
ATAATAATATGTGGGTGTACATATACACATATATAT [XGTACX_site4356]	11.3 ± 0.71
